# Measured values taken from the supplement of paper PMC10981050.
# Several values for one entry are separate records, joined by “and”; a condition that tells them apart may be missing. Identical values can stand only once. Counter-ions that a name gives are not always drawn.
# Tests used:
# Assay in all cases: cell viability relative to vehicle control; higher = less cytotoxic
# Settings in all cases: 10 µM
# K562 = system: K562
# Method in brief: (§1)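 Screening covered the Selleck bioactive, kinase and epigenetic probe libraries, less identity-inconsistent compounds, on CRISPR-edited mutant clones and isogenic wild-type clones of four leukaemia lines. Cells, at 2000 per well in 50 µL medium, received a single 10 µM acoustically dispensed dose. After 48 h the supernatant was removed and CellTiter-Glo luminescence was read. Viability was analysed in Genedata Screener as percent of the on-plate vehicle control.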
# MARIMO = system: MARIMO
# Method in brief: as §1
# MOLM14 = system: MOLM14
# Method in brief: as §1
# OCI-AML2 = system: OCI-AML2
# Method in brief: as §1
Compound,cell viability (K562; SRSF2 genotype: SRSF2 P95H/wt),cell viability (K562; SRSF2 genotype: SRSF2 wt/wt),cell viability (MARIMO; SRSF2 genotype: SRSF2 P95H/wt),cell viability (MARIMO; SRSF2 genotype: SRSF2 wt/wt),cell viability (MOLM14; SRSF2 genotype: SRSF2 P95H/wt),cell viability (MOLM14; SRSF2 genotype: SRSF2 wt/wt),cell viability (OCI-AML2; SRSF2 genotype: P95H/wt),cell viability (OCI-AML2; SRSF2 genotype: wt/wt)
N=C1S/C(=C\c2ccc(-c3ccc4c(c3)C(=O)NC4=O)o2)C(=O)N1c1ccc(Br)cc1 [Bioymifi],95.1% and 88.2%,87.4%,99%,101%,90.1%,93.1%,96.6%,93.1%
COc1cc(Cc2cnc(N)nc2N)cc(OC)c1OC [Trimethoprim],102% and 101%,94.4%,103%,104%,102%,104%,101%,101%
c1ccc2c(c1)CCCC2C1=NCCN1 (stereo not drawn) [Tetrahydrozoline HCl],101% and 92.1%,92.9%,92.1%,97.2%,79.5%,90.7%,87.8%,93.8%
CCc1ccc(Cc2ccc3c(c2)[C@]2(OC3)O[C@H](CO)[C@@H](O)[C@H](O)[C@H]2O)cc1 [Tofogliflozin(CSG 452)],81.3% and 83.7%,81.2%,77.3%,88.5%,80.2%,82.5%,93.8%,85.6%
C=C[C@H]1CN2CC[C@H]1C[C@H]2[C@H](O)c1ccnc2ccc(OC)cc12 [Quinine hydrochloride dihydrate],90.8% and 92.7%,88%,87.7%,86.5%,79.7%,93.2%,88.9%,84.9%
O=[N+]([O-])c1ccc(Nc2nc(N3CCOCC3)nc(N3CCOCC3)n2)cc1,99% and 99.5%,95.7%,95.7%,95.8%,112%,99.8%,107%,116%
CCCC1O[C@@H]2C[C@H]3[C@@H]4CCC5=CC(=O)C=C[C@]5(C)[C@H]4[C@@H](O)C[C@]3(C)[C@]2(C(=O)CO)O1 (stereo partly drawn) [Budesonide],85.5% and 95.1%,83.7%,97.6%,103%,86.1%,84%,70.5%,87.6%
CCCN(CCc1cccs1)[C@H]1CCc2c(O)cccc2C1 [Rotigotine],99.3% and 105%,104%,89.7%,105%,93.8%,101%,107%,92.3%
O=C(Nc1cccnc1)c1cc(-c2ccnc(F)c2)ccc1OCc1ccccc1,97.4% and 102%,94.6%,97.5%,102%,104%,98.7%,95.8%,95.6%
CC(OC(=O)OC1CCCCC1)OC(=O)C1=C(CSc2nnnn2CCN(C)C)CS[C@@H]2[C@H](NC(=O)Cc3csc(N)n3)C(=O)N12 (stereo partly drawn) [Cefotiam Hexetil Hydrochloride],105% and 98.2%,93.7%,87.5%,94.9%,89.9%,94.3%,90%,93.8%
COc1cc(F)c(C(C)C)cc1-c1ccc(C(F)(F)F)cc1CN1C(=O)O[C@H](c2cc(C(F)(F)F)cc(C(F)(F)F)c2)[C@@H]1C [Anacetrapib (MK-0859)],97.5% and 95.6%,92.9%,91.2%,105%,98.7%,99%,91.8%,102%
COc1ccc(/C=C/c2cc(OC)cc(=O)o2)cc1 [Yangonin],108% and 102%,104%,97.7%,99.3%,115%,114%,94.1%,98.2%
COC(=O)N[C@H](C(=O)N[C@@H](Cc1ccccc1)[C@@H](O)CN(Cc1ccc(-c2ccccn2)cc1)NC(=O)[C@@H](NC(=O)OC)C(C)(C)C)C(C)(C)C [Atazanavir sulfate],97.1% and 109%,102%,93.5%,118%,103%,104%,94.5%,97.3%
C[C@@H]1C[C@H]2[C@@H]3CCC4=CC(=O)C=C[C@]4(C)[C@@]3(Cl)[C@@H](O)C[C@]2(C)[C@@]1(OC(=O)c1ccco1)C(=O)CCl [Mometasone furoate],91.2% and 98.8%,92.2%,87.8%,103%,82.7%,79%,113%,118%
COc1ccc(-c2nc(N3CCOCC3)c3sc(CN(C)c4ncc(C(=O)NO)cn4)cc3n2)cn1,1.16% and 7.95%,2.68%,1.32%,2.78%,0.39%,0.45%,0.79%,1.17%
O=C(NNc1ccccc1)c1ccncc1,82.8% and 97.5%,77.1%,91.1%,101%,93.5%,89.5%,92.7%,97.9%
C/C(=C\C(=O)Nc1ccccc1C(=O)O)c1ccc2ccccc2c1,101% and 90.8%,106%,84.3%,98.2%,88.5%,92.8%,95.1%,93.6%
CNc1cc(-c2cccc(Cl)c2Cl)nc(N)n1,15.8% and 28.9%,29.6%,12.2%,9.54%,9.14%,2.78%,6%,11.5%
CN1CCC(COc2cnc(-c3cccc(Cn4nc(-c5cccc(C#N)c5)ccc4=O)c3)nc2)CC1,30.9% and 26.1%,30.5%,61.7%,63.6%,55.6%,47.5%,49.2%,52.8%
Cn1cc(C2=C(c3cccc(N)c3)C(=O)NC2=O)c2ccccc21,51.4% and 36.7%,58.5%,65.4%,86%,59.8%,72.1%,78.8%,101%
CC(=CCNc1ncnc2c1ncn2C1OC(CO)C(O)C1O)CO (stereo not drawn) [trans-Zeatin-riboside],107% and 105%,108%,99.7%,110%,104%,105%,116%,117%

Compound,cell viability (K562; SRSF2 genotype: SRSF2 P95H/wt),cell viability (K562; SRSF2 genotype: SRSF2 wt/wt),cell viability (MARIMO; SRSF2 genotype: SRSF2 P95H/wt),cell viability (MARIMO; SRSF2 genotype: SRSF2 wt/wt),cell viability (MOLM14; SRSF2 genotype: SRSF2 P95H/wt),cell viability (MOLM14; SRSF2 genotype: SRSF2 wt/wt),cell viability (OCI-AML2; SRSF2 genotype: P95H/wt),cell viability (OCI-AML2; SRSF2 genotype: wt/wt)
COc1nc2ccc(Br)cc2cc1[C@@H](c1ccccc1)[C@@](O)(CCN(C)C)c1cccc2ccccc12 [Bedaquiline],74.8% and 74.5%,85.4%,70.4%,69.3%,51.8%,75.5%,38.5%,55.4%
O=C(O)CCCc1ccccc1 [Sodium Phenylbutyrate],110% and 98.8%,105%,100%,109%,96.9%,102%,94.8%,100%
O=C(NC1(c2ccccc2)CC1)c1c(CN2CCC(N3CCCCC3)CC2)c(-c2cccc(C(F)(F)F)c2)nc2cc(Br)ccc12,8.23% and 19.8%,11.8%,66.8%,58.4%,64.9%,71.4%,1.08%,24.1%
Nc1c(CC(=O)O)cccc1C(=O)c1ccccc1 [Amfenac Sodium (monohydrate)],103% and 98.3%,93.7%,94.7%,101%,91.5%,95.9%,88.5%,99.8%
C/C1=C2N=C(/C=C3N=C(/C(C)=C4\[N-]C(C(CC(N)=O)C4(C)CCC(=O)NCC(C)OP(=O)([O-])OC4C(CO)OC(n5cnc6cc(C)c(C)cc65)C4O)C4(C)N=C1C(CCC(N)=O)C4(C)CC(N)=O)C(CCC(N)=O)C\3(C)C)C(CCC(N)=O)C/2(C)CC(N)=O.[CH3-].[Co+3] (stereo not drawn) [Methylcobalamin],89.6% and 88.5%,101%,88.4%,88.6%,90.8%,94.3%,95.2%,97%
"CC1(C)CCC(CN2CCN(c3ccc(C(=O)NS(=O)(=O)c4ccc(NCC5CCOCC5)c([N+](=O)[O-])c4)c(Oc4cnc5[nH]ccc5c4)c3)CC2)=C(c2ccc(Cl)cc2)C1 [Venetoclax (ABT-199, GDC-0199)]",79% and 81.2%,76%,0.58%,6.31%,1.63%,7.23%,1.25%,10.2%
CN1CCN(C2CCN(C(=O)Nc3cc(Oc4ccc(NC(=O)C5(C(=O)Nc6ccc(F)cc6)CC5)c(F)c4)ccn3)CC2)CC1 [Golvatinib (E7050)],5.46% and 7.13%,10.1%,61.6%,58.9%,4.27%,8.67%,7.56%,18.6%
CCC1(c2c[nH]cn2)Cc2ccccc2C1 [Atipamezole],82.9% and 78.3%,81.6%,83.2%,85.9%,78.9%,88.9%,90%,89.7%
Cc1c(C)c2c(c(C)c1O)CCC(C)(CCCC(C)CCCC(C)CCCC(C)C)O2 (stereo not drawn) [Vitamin E],96.5% and 100%,108%,106%,104%,105%,104%,106%,100%
O=C(O)CCCCC(CCSCc1ccccc1)SCc1ccccc1 (stereo not drawn),106% and 104%,100%,99.6%,111%,100%,103%,94.6%,112%
O=C1C(=O)N(Cc2ccc(Cl)c(Cl)c2)c2ccccc21 [Apoptosis Activator 2],62.4% and 47.9%,37.7%,25.5%,33.1%,3.92%,1.81%,32%,13.7%
C1=Cc2ccccc2Nc2ccccc21 [Iminostilbene],101% and 95.4%,98.1%,95.5%,113%,105%,108%,106%,92.6%
CC(C)=CCCC(C)=CCCC(C)=CCCC(C)=CCC1=C(C)C(=O)c2ccccc2C1=O [Vitamin K2],93.6% and 95.4%,102%,82.8%,92.6%,87.7%,101%,88.6%,89.1%
O=C(O)[C@H]1CSC(c2nc3ccc(O)cc3s2)=N1 [D-Luciferin],90.6% and 83.7%,92.3%,82.4%,92.8%,85.8%,90.7%,86.7%,87.9%
CC(C)(Sc1ccncc1-c1ccc(C#N)c2ccccc12)C(=O)O [Verinurad (RDEA3170)],102% and 101%,102%,105%,104%,95.8%,102%,109%,105%
CC(C)(O[C@@H]1O[C@H](CO)[C@@H](O)[C@H](O)[C@H]1O)[C@H]1Cc2cc3ccc(=O)oc3cc2O1 [Nodakenin],101% and 107%,109%,98.7%,101%,110%,100%,106%,103%
CCn1c(N)c(C(=O)NC)c(=O)c2ccc(C#CC(C)(O)COC)nc21 (stereo not drawn),105% and 99.5%,97.9%,87.4%,93.7%,48.1%,55.5%,64.6%,64.6%
CCn1cc(C(=O)O)c(=O)c2cc(F)c(N3CCNCC3)nc21 [Enoxacin (Penetrex)],111% and 106%,108%,109%,111%,105%,110%,112%,105%
Cc1ccc(NC(=O)c2cccc(C(C)(C)C#N)c2)cc1Nc1ccc2ncn(C)c(=O)c2c1,12.9% and 33%,25.2%,44%,40.9%,44.9%,35.3%,42.7%,41.7%
O=C(O)c1cn(C2CC2)c2cc(Cl)c(F)cc2c1=O [Fluoroquinolonic Acid],108% and 104%,108%,97.5%,101%,104%,110%,104%,110%
